Measured values from the supplement of paper PMC3334620.
In all, about 33,000 sequences were measured (“E-score (-0.5 to 0.5)”: median about -0.043, highest 2% from about 0.37 on). This is one part of a sample in which the highest values are shown more often than they occur.

These sequences were tested against T1, Upc2 (UniProt Q12151) (assay: PBM E-score (8-mer binding enrichment) (E-score (-0.5 to 0.5)); higher = stronger / more preferred TF binding). Conditions: protein concentration: 200 nM; construct: GST-full length.
T1 sequence: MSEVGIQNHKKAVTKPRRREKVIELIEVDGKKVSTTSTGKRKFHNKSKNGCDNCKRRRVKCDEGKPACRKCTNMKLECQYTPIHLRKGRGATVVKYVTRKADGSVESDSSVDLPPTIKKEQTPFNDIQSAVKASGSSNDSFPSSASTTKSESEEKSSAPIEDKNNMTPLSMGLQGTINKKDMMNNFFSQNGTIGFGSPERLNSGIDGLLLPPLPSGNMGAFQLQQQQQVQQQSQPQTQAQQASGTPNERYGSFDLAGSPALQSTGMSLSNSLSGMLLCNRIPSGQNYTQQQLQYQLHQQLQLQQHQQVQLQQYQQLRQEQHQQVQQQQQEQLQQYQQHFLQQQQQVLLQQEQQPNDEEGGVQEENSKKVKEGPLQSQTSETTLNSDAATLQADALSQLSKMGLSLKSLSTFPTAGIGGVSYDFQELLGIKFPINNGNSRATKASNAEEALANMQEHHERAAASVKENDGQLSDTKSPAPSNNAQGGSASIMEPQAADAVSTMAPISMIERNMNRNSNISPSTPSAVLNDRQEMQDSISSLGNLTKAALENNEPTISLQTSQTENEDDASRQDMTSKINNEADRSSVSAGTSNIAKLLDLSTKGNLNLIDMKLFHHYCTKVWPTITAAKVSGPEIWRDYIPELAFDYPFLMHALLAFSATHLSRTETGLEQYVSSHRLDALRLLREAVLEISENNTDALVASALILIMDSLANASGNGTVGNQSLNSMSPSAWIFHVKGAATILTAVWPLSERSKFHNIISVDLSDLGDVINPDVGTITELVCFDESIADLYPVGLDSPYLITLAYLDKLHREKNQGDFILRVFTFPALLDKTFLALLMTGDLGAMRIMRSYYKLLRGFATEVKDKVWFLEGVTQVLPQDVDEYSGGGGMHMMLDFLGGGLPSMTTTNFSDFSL
Method: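 Universal 'all 10-mer' protein binding microarrays (Agilent AMADID 015681) probed with GST-tagged S. cerevisiae TFs (full-length or DBD) made by in vitro transcription/translation (PURExpress), about 100-200 nM. Bound TF was detected with fluorescent anti-GST. Each ungapped 8-mer (which stands for itself and its reverse complement) is scored by the PBM enrichment score (E-score), a modified Wilcoxon-Mann-Whitney statistic from -0.5 to +0.5, computed with the Universal PBM Analysis Suite. Scale: above 0.35 generally sequence-specific binding.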

Sequence	PBM E-score
GCCGTAAA	0.385
CAGGTACA	-0.226
ACGTTTAG	0.397
GTACGGCA	0.364
AATCGTTG	0.142
AAACGGCT	0.296
ATTACGAA	0.339
CGTCGTAG	0.37
AACGAGCC	0.449
ATAAACGC	0.344
AAACGTAC	0.33
TAATCGGA	0.155
CTAACCGA	0.37
CACACTTA	-0.00527
ACTCGTAG	0.353
AAAACTAC	0.137
CCAAGGAC	-0.247
CAGTTTAG	-0.0566
CGCCGTAA	0.285
ACCGAAGG	0.0458
CAAACCGG	-0.0596
GTCGTTCA	0.467
CCTGAACG	0.394
ATAAGCGA	0.347
AGTATGAC	0.0571
ACGCACTC	0.151

Sequence	PBM E-score
ATCGGTCG	0.197
CAAAGAAC	-0.0158
ACAGTCCT	-0.319
GCGTATCA	0.182
ACAAGACT	-0.00931
CAGACCAG	-0.0598
ATGCTGAA	-0.151
AGTACCTA	-0.109
AGCCGTAT	0.378
GTATATAC	0.395
GTTTCGTA	0.446
GACGATCA	-0.0322
GCATCGAA	0.00261
GACTCGCA	-0.0142
CGAAACAA	0.188
GAGTCGTA	0.43
CGCTACAG	-0.105
ACGAGATA	0.355
AAGAGTCA	-0.11
AAATCGTG	0.0785
GCAAACGA	0.462
CATGCTAA	-0.2
CCGACACC	0.0358
CATCGATC	-0.0852
AGCTCGAT	-0.0109
ACATGCGA	0.128

Sequence	PBM E-score
ATTTCGCC	0.131
ACGAGGGC	0.388
GCGTTTAA	0.4
ACCGAACT	0.0158
GATCTCCC	-0.162
ACGATCGC	0.352
CACATACA	-0.107
CTACGGAG	-0.138
ACACGACT	0.194
AACGAGTA	0.437
ATCCAGCG	-0.0436
CACTAGGA	-0.245
GACGACCA	0.071
ACAATAAT	0.0963
GCTAGCTA	0.0155
GAATCGTC	0.052
AACTTTGT	-0.172
GGCGCAAC	0.00488
ATGTTTAA	0.067
TAGTACAA	0.00376
AGTCTATA	0.0445
CCTAAAGC	-0.082
GCTCGTCA	0.0569
ATTCGTTA	0.346
CACGAAAA	0.134
ACCGTAAC	0.27

Sequence	PBM E-score
ATATACAC	0.193
AACTACCT	-0.152
CTTACGAC	0.406
GAACGGGA	0.238
CCTTCGCA	0.0293
ACCCCTGC	-0.412
ACTATACT	0.152
GACGAAAA	0.177
AACGACCG	0.403
TAGAACGA	0.383
CCACGAGA	-0.277
CCTTGCCC	-0.056
ACGTACGT	0.293
GACGAAGA	-0.0247
ACTTTTCA	-0.0685
CTCGAACA	-0.00626
ACGACGCG	0.389
GAATGCCC	0.0462
ACCAGAAT	-0.00733
AAGCTGGT	-0.0392
AGTGCTAT	-0.0648
CCGAGCGA	0.193
CGGGAACA	0.184
ATGTACGA	0.472
GGTACGAC	0.475
ACCGAGTA	0.25

Sequence	PBM E-score
CACTAGCC	-0.0426
CATCGTTA	0.324
TCTCGTCA	-0.0265
ATTTCGTA	0.431
ATGTCTCA	-0.192
ATGGTACA	-0.173
GGGGGCGA	-0.119
AAAGAAGT	-0.0114
AAGGTTAT	-0.0588
ACCGATAA	0.158
CTAGCCCA	-0.335
CCCTCACA	-0.164
CATCCTAC	-0.0778
AACGTCAC	-0.0182
AGCGAGTG	0.204
ATTCGTGA	0.0183
CTCAGCTC	-0.114
CACGTACC	0.188
AGCAGATG	-0.221
AGTATAGA	0.137
ACTTACTG	-0.00843
AAGGTTCA	-0.145
CTTATGCC	-0.0216
CGGCATAG	-0.0559
TGAACTCA	-0.00504
ACGAGCCA	0.408

Sequence	PBM E-score
CACGATCA	-0.0545
AAACGTAT	0.328
AACCTGCT	-0.0408
TACGAAGA	0.448
AGACGGCC	-0.222
CGTCGTTC	0.464
GAACTGCA	-0.0845
CCGTTTCA	0.159
CACGATTC	0.258
ATCCGTAC	0.366
GTGCGTTA	0.0729
AGCTATAC	0.309
CACGACGC	0.0689
AAGAACGT	0.108
CTATGGAA	-0.161
GCGTACGC	0.281
CCGAGGCC	0.102
GTAATATA	0.197
CCAAACGG	0.365
ATTACCGC	0.0457
CCGTCCAC	-0.0949
AACCGAAT	0.277
CGTGCACG	0.134
CGCCAGCA	-0.169
GTCGCTAA	0.271
TGTACCAA	0.03

Sequence	PBM E-score
CGTACCAC	0.407
AATACGTA	0.196
TGAATGCA	-0.0537
CCTCCTCC	-0.105
CGTATCAC	0.364
AGTATAAG	0.261
ACCACCTC	-0.111
CGTTTGAC	0.363
ACTCGGAT	0.252
CGTACGAC	0.449
CCGGGCTA	-0.18
CGTTCGTC	0.293
ACTGCGCC	-0.147
CTGTATAA	0.156
TCACGAAA	-0.0654
CTTGCAGA	-0.17
ATGTGAAT	0.12
CGTATGAA	0.405
CCGGGCAC	-0.214
CGGACTAC	-0.113
